Experiments:
Experiment in all cases: DAPPL (digital affinity profiling via proximity ligation, sequencing); 10 mM Tris-HCl pH 7.5, 50 mM NaCl, 1 mM DTT, 4% glycerol, room temperature, 30 min; GST-TFs on glutathione beads, 16-mer random dsDNA library, 0.1% formaldehyde crosslink after washing; high values mean tight binding
FEV = biological target: T1, FEV (Homo sapiens, UniProt Q99581 1-238); conditions: protein: recombinant; tags: N-terminal GST; dsDNA, one strand shown
T1 sequence: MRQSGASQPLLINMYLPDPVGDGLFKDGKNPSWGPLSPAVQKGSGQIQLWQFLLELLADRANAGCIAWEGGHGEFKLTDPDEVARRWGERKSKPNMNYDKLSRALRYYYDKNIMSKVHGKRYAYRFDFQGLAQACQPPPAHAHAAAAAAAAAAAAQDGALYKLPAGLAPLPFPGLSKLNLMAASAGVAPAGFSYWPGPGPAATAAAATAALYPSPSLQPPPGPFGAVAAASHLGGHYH
Procedure, shortened: (§1)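 In yeast, human transcription factors were expressed with a GST fusion, then pulled down on glutathione beads and given DNA barcodes. Pooled with a tag-only sample, they were exposed to 200 nmole of a 16-mer random double-stranded DNA library (Tris/NaCl/DTT/glycerol buffer, room temperature, 30 min), washed, crosslinked with 0.1% formaldehyde, proximity-ligated using BsaI/T4 ligase for 1 h at 37 °C, PCR-amplified and read on an Illumina NextSeq500. Each hexamer's frequency of reads for a factor, divided by the matching frequency for the tag-only sample, gives the binding signal.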

ETV5 = ETV5 (Homo sapiens, UniProt P41161 1-510); conditions: protein: recombinant; tags: N-terminal GST; dsDNA, one strand shown
Sequence of ETV5 (P41161 whole entry): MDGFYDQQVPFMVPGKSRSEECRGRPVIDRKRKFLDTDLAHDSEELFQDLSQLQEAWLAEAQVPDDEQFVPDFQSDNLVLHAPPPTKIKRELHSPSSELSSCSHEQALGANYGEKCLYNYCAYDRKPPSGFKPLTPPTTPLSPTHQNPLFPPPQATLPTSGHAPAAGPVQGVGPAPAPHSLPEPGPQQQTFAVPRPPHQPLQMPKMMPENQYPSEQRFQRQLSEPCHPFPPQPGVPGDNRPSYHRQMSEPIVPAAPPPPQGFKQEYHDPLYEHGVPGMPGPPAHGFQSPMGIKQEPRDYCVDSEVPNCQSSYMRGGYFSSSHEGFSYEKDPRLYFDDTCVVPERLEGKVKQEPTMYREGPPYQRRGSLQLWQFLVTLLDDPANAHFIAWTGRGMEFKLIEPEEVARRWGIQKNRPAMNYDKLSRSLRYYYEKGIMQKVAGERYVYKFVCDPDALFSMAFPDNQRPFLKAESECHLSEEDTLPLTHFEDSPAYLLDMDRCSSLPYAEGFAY
Procedure, shortened: as §1

HSF1 = HSF1 (Homo sapiens, UniProt Q00613 1-529); conditions: protein: recombinant; tags: N-terminal GST; chain copies: 3; dsDNA, one strand shown
Sequence of HSF1 (Q00613 whole entry): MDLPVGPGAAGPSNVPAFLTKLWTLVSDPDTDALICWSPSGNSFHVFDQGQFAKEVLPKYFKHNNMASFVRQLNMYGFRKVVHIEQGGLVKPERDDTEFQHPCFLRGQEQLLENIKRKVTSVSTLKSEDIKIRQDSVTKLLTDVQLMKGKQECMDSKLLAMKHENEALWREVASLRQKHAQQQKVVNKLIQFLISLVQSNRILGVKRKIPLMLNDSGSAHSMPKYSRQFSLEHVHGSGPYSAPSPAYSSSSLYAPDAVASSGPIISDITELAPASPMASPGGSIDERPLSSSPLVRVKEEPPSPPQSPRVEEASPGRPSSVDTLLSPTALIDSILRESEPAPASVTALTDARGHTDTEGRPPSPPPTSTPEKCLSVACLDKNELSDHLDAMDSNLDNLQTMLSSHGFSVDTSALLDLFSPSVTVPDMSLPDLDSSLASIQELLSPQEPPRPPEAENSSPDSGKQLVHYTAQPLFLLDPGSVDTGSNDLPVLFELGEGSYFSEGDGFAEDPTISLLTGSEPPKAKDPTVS
Procedure, shortened: as §1

SPIC = biological target: T2, SPIC (Homo sapiens, UniProt Q8N5J4 1-248); conditions: protein: recombinant; tags: N-terminal GST; dsDNA, one strand shown
T2 sequence: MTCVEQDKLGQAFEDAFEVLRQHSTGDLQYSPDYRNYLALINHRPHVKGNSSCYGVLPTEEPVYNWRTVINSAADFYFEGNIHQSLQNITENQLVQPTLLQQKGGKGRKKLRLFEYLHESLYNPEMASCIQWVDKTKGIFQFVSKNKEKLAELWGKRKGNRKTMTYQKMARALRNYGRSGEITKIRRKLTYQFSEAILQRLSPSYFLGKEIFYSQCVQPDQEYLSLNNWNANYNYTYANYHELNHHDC
Procedure, shortened: as §1

ELF4 = ELF4 (Homo sapiens, UniProt Q99607 1-663); conditions: protein: recombinant; tags: N-terminal GST; dsDNA, one strand shown
Sequence of ELF4 (Q99607 whole entry): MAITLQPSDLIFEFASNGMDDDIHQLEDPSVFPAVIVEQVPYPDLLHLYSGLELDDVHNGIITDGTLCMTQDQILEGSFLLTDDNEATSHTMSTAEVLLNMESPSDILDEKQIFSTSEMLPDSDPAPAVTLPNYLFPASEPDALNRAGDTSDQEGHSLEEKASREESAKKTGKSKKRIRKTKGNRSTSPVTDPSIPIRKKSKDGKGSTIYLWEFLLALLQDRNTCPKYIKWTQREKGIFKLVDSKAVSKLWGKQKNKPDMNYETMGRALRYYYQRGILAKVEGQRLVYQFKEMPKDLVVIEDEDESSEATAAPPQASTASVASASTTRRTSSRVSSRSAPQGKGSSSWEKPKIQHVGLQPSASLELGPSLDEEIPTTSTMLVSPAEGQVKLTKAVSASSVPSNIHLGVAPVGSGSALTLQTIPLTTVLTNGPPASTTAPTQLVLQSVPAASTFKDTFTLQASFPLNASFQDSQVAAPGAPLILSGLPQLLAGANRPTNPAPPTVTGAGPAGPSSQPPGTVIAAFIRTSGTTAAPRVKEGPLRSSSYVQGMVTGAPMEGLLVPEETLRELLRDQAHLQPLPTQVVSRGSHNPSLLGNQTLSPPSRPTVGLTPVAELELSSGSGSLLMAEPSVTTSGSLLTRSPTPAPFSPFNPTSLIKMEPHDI
Procedure, shortened: as §1

ELK4 = biological target: T3, ELK4 (Homo sapiens, UniProt P28324-2 1-405); conditions: protein: recombinant; tags: N-terminal GST; dsDNA, one strand shown
T3 sequence: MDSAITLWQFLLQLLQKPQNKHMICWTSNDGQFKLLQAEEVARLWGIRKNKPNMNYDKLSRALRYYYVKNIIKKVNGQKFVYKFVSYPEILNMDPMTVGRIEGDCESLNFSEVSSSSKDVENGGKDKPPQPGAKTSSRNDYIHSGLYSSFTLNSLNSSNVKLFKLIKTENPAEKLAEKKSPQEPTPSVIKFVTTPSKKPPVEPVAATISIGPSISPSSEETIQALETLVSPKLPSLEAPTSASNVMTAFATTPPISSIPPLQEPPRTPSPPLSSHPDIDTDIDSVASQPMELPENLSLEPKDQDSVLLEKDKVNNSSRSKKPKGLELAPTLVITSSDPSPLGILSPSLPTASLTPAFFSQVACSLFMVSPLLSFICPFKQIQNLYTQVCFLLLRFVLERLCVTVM
Procedure, shortened: as §1

ETV2 = biological target: T4, ETV2 (Homo sapiens, UniProt O00321 1-342); conditions: protein: recombinant; tags: N-terminal GST; dsDNA, one strand shown
T4 sequence: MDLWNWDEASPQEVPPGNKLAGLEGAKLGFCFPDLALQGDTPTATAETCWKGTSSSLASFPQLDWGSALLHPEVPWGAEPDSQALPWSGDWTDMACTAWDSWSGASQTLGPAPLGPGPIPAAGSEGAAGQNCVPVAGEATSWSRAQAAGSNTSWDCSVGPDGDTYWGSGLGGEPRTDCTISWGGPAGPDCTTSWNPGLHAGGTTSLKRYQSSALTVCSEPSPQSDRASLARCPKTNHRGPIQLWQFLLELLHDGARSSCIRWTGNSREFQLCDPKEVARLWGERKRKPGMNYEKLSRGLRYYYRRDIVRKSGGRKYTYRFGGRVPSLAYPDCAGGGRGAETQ
Procedure, shortened: as §1

ELF3 = biological target: T5, ELF3 (Homo sapiens, UniProt P78545 1-371); conditions: protein: recombinant; tags: N-terminal GST; dsDNA, one strand shown
T5 sequence: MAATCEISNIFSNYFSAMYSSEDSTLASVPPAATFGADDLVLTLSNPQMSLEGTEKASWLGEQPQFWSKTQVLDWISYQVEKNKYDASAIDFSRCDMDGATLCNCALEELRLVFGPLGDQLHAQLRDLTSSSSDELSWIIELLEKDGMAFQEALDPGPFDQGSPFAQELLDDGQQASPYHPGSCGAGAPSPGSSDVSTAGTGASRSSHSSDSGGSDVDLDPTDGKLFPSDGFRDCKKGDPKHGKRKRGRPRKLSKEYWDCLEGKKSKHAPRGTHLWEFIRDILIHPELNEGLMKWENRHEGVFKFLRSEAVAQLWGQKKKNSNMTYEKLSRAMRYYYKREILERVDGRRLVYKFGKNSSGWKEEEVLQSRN
Procedure, shortened: as §1

CRX = CRX (Homo sapiens, UniProt O43186 1-299); conditions: protein: recombinant; tags: N-terminal GST; dsDNA, one strand shown
Sequence of CRX (O43186 whole entry): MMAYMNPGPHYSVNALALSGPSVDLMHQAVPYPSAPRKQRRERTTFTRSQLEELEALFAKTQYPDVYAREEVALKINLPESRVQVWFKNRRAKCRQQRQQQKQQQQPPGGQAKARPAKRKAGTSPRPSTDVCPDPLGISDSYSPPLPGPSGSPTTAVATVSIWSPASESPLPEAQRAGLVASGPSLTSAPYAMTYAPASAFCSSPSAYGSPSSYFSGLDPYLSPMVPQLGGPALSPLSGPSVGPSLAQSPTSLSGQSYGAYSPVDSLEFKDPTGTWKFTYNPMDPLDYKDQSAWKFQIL
Procedure, shortened: as §1

ETV1 = ETV1 (Homo sapiens, UniProt P50549 1-477); conditions: protein: recombinant; tags: N-terminal GST; dsDNA, one strand shown
Sequence of ETV1 (P50549 whole entry): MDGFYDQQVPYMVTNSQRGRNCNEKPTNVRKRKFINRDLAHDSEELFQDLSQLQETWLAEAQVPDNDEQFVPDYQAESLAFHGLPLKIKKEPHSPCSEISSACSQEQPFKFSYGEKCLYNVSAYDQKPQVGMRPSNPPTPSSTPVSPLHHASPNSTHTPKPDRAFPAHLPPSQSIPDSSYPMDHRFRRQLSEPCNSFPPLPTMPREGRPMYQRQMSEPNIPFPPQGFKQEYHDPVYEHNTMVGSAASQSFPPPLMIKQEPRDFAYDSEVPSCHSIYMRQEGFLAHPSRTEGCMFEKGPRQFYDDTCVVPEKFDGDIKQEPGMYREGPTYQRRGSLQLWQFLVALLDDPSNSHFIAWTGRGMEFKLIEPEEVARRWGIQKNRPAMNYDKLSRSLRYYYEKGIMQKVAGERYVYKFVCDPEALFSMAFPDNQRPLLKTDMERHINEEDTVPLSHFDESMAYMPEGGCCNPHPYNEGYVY
Procedure, shortened: as §1

ERF = biological target: T6, ERF (Homo sapiens, UniProt P50548 1-548); conditions: protein: recombinant; tags: N-terminal GST; dsDNA, one strand shown
T6 sequence: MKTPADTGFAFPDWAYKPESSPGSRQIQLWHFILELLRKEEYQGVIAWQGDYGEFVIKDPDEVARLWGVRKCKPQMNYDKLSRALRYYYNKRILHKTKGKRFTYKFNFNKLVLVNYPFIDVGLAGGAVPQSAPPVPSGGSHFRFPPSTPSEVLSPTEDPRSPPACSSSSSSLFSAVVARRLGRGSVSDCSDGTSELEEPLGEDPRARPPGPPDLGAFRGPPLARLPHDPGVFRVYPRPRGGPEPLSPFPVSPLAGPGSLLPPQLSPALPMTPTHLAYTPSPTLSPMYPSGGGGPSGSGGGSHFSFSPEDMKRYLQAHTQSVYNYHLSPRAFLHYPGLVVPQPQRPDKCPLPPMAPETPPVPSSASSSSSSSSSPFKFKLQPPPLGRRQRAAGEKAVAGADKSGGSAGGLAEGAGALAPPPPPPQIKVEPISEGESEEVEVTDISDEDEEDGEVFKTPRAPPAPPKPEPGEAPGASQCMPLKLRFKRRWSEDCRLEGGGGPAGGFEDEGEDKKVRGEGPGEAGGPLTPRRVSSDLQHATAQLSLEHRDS
Procedure, shortened: as §1

ETV3L = biological target: T7, ETV3L (Homo sapiens, UniProt Q6ZN32 1-361); conditions: protein: recombinant; tags: N-terminal GST; dsDNA, one strand shown
T7 sequence: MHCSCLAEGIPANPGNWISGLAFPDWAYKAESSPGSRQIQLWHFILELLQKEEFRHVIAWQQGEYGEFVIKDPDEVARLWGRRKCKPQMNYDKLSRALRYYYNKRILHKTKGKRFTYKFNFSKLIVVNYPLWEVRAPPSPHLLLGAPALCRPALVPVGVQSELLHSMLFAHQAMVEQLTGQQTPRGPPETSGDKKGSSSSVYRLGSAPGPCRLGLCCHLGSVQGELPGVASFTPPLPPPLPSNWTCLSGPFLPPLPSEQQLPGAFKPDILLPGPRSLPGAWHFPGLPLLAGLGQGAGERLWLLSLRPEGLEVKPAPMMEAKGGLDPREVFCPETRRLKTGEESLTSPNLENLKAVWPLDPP
Procedure, shortened: as §1

ETS2 = biological target: T8, ETS2 (Homo sapiens, UniProt P15036 1-469); conditions: protein: recombinant; tags: N-terminal GST; dsDNA, one strand shown
T8 sequence: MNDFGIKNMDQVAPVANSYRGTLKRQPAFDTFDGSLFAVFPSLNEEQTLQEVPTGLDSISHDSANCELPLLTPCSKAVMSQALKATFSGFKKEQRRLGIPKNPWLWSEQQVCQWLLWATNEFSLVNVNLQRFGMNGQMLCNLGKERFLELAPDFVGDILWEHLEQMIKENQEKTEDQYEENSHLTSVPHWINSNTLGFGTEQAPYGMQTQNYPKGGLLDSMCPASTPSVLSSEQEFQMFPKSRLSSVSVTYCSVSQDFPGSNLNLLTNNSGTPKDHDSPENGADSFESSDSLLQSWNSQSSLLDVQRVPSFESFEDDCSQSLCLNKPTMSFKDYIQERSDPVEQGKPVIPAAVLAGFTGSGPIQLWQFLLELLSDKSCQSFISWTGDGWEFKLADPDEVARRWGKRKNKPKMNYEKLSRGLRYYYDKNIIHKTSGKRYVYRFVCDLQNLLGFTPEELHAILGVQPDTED
Procedure, shortened: as §1

SPDEF = biological target: T9, SPDEF (Homo sapiens, UniProt O95238 1-335); conditions: protein: recombinant; tags: N-terminal GST; dsDNA, one strand shown
T9 sequence: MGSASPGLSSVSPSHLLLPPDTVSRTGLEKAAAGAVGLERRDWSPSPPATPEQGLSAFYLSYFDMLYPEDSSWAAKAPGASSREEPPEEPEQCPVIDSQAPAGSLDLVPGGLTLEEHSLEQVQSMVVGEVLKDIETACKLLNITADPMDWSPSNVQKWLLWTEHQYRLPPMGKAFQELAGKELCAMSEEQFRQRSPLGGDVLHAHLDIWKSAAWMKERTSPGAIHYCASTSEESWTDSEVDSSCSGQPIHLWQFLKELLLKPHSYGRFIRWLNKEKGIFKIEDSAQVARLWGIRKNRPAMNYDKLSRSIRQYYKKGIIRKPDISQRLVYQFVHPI
Procedure, shortened: as §1

ETV7 = biological target: T10, ETV7 (Homo sapiens, UniProt Q9Y603 1-341); conditions: protein: recombinant; tags: N-terminal GST; dsDNA, one strand shown
T10 sequence: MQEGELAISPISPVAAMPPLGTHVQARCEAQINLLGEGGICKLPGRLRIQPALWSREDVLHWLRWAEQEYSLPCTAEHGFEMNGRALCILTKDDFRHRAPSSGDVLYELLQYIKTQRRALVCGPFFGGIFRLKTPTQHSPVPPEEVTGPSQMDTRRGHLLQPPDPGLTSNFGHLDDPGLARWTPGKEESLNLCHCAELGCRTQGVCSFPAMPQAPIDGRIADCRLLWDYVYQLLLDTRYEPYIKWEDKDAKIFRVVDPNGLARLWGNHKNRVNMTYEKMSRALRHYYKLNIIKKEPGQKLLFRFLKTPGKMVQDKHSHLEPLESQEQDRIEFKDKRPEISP
Procedure, shortened: as §1

ELF5 = biological target: T11, ELF5 (Homo sapiens, UniProt Q9UKW6-2 1-255); conditions: protein: recombinant; tags: N-terminal GST; dsDNA, one strand shown
T11 sequence: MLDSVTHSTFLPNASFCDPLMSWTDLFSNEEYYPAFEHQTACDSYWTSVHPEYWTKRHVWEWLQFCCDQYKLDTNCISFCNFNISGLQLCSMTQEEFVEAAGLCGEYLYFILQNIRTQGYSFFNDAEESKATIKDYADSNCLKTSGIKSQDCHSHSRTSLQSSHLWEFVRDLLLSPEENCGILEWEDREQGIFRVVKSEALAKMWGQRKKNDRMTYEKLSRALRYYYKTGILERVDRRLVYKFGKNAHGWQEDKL
Procedure, shortened: as §1

ETV3 = biological target: T12, ETV3 (Homo sapiens, UniProt P41162-2 1-143); conditions: protein: recombinant; tags: N-terminal GST; dsDNA, one strand shown
T12 sequence: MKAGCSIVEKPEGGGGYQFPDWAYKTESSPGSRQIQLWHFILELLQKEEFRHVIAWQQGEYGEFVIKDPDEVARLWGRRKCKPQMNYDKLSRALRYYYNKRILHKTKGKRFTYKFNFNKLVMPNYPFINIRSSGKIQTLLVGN
Procedure, shortened: as §1

ETV6 = ETV6 (Homo sapiens, UniProt P41212 1-452); conditions: protein: recombinant; tags: N-terminal GST; dsDNA, one strand shown
Sequence of ETV6 (P41212 whole entry): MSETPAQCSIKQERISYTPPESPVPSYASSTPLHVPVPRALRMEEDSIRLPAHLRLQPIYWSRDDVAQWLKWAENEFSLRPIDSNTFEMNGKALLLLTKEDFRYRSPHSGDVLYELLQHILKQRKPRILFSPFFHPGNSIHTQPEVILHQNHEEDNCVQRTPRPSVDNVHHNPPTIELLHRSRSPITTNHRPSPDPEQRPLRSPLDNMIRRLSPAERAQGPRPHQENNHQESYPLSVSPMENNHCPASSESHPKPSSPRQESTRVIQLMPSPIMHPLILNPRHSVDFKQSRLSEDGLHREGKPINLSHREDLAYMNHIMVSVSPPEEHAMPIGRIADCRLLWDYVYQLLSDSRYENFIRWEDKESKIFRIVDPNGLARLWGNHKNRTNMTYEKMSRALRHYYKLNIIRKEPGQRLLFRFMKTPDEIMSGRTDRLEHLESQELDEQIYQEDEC
Procedure, shortened: as §1

Sequence: TCTTCT
- binding signal (FEV): 1.16 fold enrichment (6-mer frequency, TF over GST control)
- binding signal (ETV5): 1.14 fold enrichment (6-mer frequency, TF over GST control)
- binding signal (HSF1): 2.17 fold enrichment (6-mer frequency, TF over GST control)
- binding signal (SPIC): 1.31 fold enrichment (6-mer frequency, TF over GST control)
- binding signal (ELF4): 1.16 fold enrichment (6-mer frequency, TF over GST control)
- binding signal (ELK4): 1.26 fold enrichment (6-mer frequency, TF over GST control)
- binding signal (ETV2): 1.22 fold enrichment (6-mer frequency, TF over GST control)
- binding signal (ELF3): 1.31 fold enrichment (6-mer frequency, TF over GST control)
- binding signal (CRX): 1.59 fold enrichment (6-mer frequency, TF over GST control)
- binding signal (ETV1): 1.25 fold enrichment (6-mer frequency, TF over GST control)
- binding signal (ERF): 1.24 fold enrichment (6-mer frequency, TF over GST control)
- binding signal (ETV3L): 1.29 fold enrichment (6-mer frequency, TF over GST control)
- binding signal (ETS2): 1.23 fold enrichment (6-mer frequency, TF over GST control)
- binding signal (SPDEF): 1.16 fold enrichment (6-mer frequency, TF over GST control)
- binding signal (ETV7): 1.06 fold enrichment (6-mer frequency, TF over GST control)
- binding signal (ELF5): 1.19 fold enrichment (6-mer frequency, TF over GST control)
- binding signal (ETV3): 1.25 fold enrichment (6-mer frequency, TF over GST control)
- binding signal (ETV6): 1.29 fold enrichment (6-mer frequency, TF over GST control)

— paper PMC7862700, “An all-to-all approach to the identification of sequence-specific readers for epigenetic DNA modifications on cytosine”
